Assays:
Test in all cases: PBM binding z-score (relative to random genomic background probes); higher = stronger binding; sequences stand for … in GC…GCGATTGACAGCGTAGAATGAAGG
[1] = test system: FXR:RXRa (NR concentration 270 nM, RXRa partner concentration 90 nM)
Summary of the method: (§1)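 For binding z-scores, the reference was random background probes on custom Agilent 4×180K protein-binding microarrays. These arrays were incubated 1 h with ligand-free nuclear receptor dimers in PBS pH 7.4, 2% milk, 0.02% Triton X-100, 1 mM DTT, 0.2 mg/mL BSA and 0.4 mg/ml salmon testes DNA. Fluorescence was scanned after antibody detection of each partner (one per run) and regression-normalized.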

[2] = test system: LXRa:RXRa (NR concentration 270 nM, RXRa partner concentration 90 nM)
Summary of the method: as §1

[3] = test system: LXRa homodimer (NR concentration 270 nM)
Summary of the method: as §1

[4] = test system: LXRb:RXRa (NR concentration 270 nM, RXRa partner concentration 90 nM)
Summary of the method: as §1

[5] = test system: LXRb homodimer (NR concentration 270 nM)
Summary of the method: as §1

[6] = test system: PPARa:RXRa (NR concentration 270 nM, RXRa partner concentration 90 nM)
Summary of the method: as §1

[7] = test system: PPARg:RXRa (NR concentration 180 nM, RXRa partner concentration 90 nM)
Summary of the method: as §1

[8] = test system: PPARg:RXRa 270nM:90nM, anti-RXR (NR concentration 270 nM, RXRa partner concentration 90 nM)
Summary of the method: as §1

[9] = test system: PPARg:RXRa 30nM:10nM, anti-RXR (NR concentration 30 nM, RXRa partner concentration 10 nM)
Summary of the method: as §1

[10] = test system: PPARg:RXRa 90nM:30nM, anti-RXR (NR concentration 90 nM, RXRa partner concentration 30 nM)
Summary of the method: as §1

[11] = test system: PPARg:RXRa DBDmut IVT, anti-RXR (DBD mutation: RXRa K156A/R161A, NR concentration 270 nM, RXRa partner concentration 90 nM)
Summary of the method: as §1

[12] = test system: PPARg:RXRa IVT, anti-PPARg (NR concentration 270 nM, RXRa partner concentration 90 nM)
Summary of the method: as §1

[13] = test system: PPARg DBDmut:RXRa IVT, anti-PPARg (DBD mutation: PPARg1 K132A/R137A, NR concentration 270 nM, RXRa partner concentration 90 nM)
Summary of the method: as §1

[14] = test system: PPARg DBDmut IVT, anti-PPARg (DBD mutation: PPARg1 K132A/R137A, NR concentration 270 nM)
Summary of the method: as §1

[15] = test system: PPARg homodimer (NR concentration 180 nM)
Summary of the method: as §1

[16] = test system: PXR:RXRa (NR concentration 270 nM, RXRa partner concentration 90 nM)
Summary of the method: as §1

[17] = test system: PXR homodimer (NR concentration 270 nM)
Summary of the method: as §1

[18] = test system: RARa:RXR (NR concentration 270 nM, RXRa partner concentration 90 nM)
Summary of the method: as §1

[19] = test system: RARa homodimer (NR concentration 270 nM)
Summary of the method: as §1

[20] = test system: RARb:RXRa (NR concentration 270 nM, RXRa partner concentration 90 nM)
Summary of the method: as §1

| Sequence | PBM binding z-score [1] | PBM binding z-score [2] | PBM binding z-score [3] | PBM binding z-score [4] | PBM binding z-score [5] | PBM binding z-score [6] | PBM binding z-score [7] | PBM binding z-score [8] | PBM binding z-score [9] | PBM binding z-score [10] | PBM binding z-score [11] | PBM binding z-score [12] | PBM binding z-score [13] | PBM binding z-score [14] | PBM binding z-score [15] | PBM binding z-score [16] | PBM binding z-score [17] | PBM binding z-score [18] | PBM binding z-score [19] | PBM binding z-score [20] |
| --- | --- | --- | --- | --- | --- | --- | --- | --- | --- | --- | --- | --- | --- | --- | --- | --- | --- | --- | --- | --- |
| ATCTCTAGGTAATAGTTCAGTGAATCCCGAGGAT | 0.178 | 0.499 | 0.496 | 0.482 | 0.778 | 3.1 | 5.39 | 6.33 | 5.08 | 6.63 | 2.36 | 2.79 | 1.15 | 2.02 | 1.07 | 0.458 | 0.386 | 0.192 | 1.4 | 1.16 |
| CAAACTAGGTGACGAAAGGTCAAAGTCGAATGAC | 5.48 | 6.5 | 5.58 | 5.5 | 2.04 | 6.16 | 8.73 | 7.47 | 4.53 | 7.2 | 8.02 | 7.93 | 1.7 | 2.14 | 4.87 | 5.93 | 1.38 | 6.62 | 1.88 | 4.82 |
| CGGCCAAGGTCAGCAGGTCAGTGAAAGCGACGTG | 5.72 | 3.58 | -0.0772 | 2.9 | -0.899 | 4.86 | 4.33 | 4.32 | 0.918 | 2.85 | 3.06 | 3.74 | -0.746 | -1.2 | 2.33 | 3.48 | 0.241 | 4.37 | 0.145 | 5.34 |
| TATACAGGGTCAACGGCCAGAGTACGAATGTCGA | 6.91 | 5.76 | 2.15 | 4.65 | 2.1 | 5.54 | 6.79 | 6 | 3.43 | 5.19 | 2.91 | 4.6 | 4.74 | 3.03 | 4.05 | 3.93 | 0.74 | 5.15 | 1.33 | 4.52 |
| ATCTCTAGTTAACAAGTTCAGTGAAAGAGAGGAC | 0.682 | 1.12 | 0.782 | 0.883 | 1.22 | 0.724 | 0.29 | 0.54 | 0.48 | 0.596 | 0.0329 | 0.697 | 1.35 | 1.03 | 0.961 | 1.81 | 2.1 | 0.902 | 1.15 | 1.49 |
| TTACCAAGGTGAAAGATCGTTGATGCACGCCTTG | 0.552 | 0.392 | -0.574 | 0.286 | -0.696 | 2.36 | 2.97 | 3.92 | 2.25 | 3.77 | 1.56 | 2.99 | 0.596 | 0.116 | 0.393 | 0.0637 | -0.296 | 0.393 | -0.301 | 1.23 |
| GGAACGAGGGCACTCGAGTTGATAGCATGGCGAT | 0.375 | 2.3 | -0.535 | -0.145 | -0.549 | 1.4 | 1.27 | 0.984 | -0.139 | 0.362 | 4.02 | 3.11 | 0.411 | -0.728 | -0.479 | 2.52 | -0.193 | 0.513 | -0.815 | 1.93 |
| GCTTGTAGATCAAGGTTAAAAAAGACTAAGCTAA | 0.221 | 1.35 | -0.113 | 0.828 | -0.501 | 1.84 | 1.19 | 2.38 | 0.522 | 1.79 | 1.05 | 1.23 | 0.281 | 0.272 | 0.282 | 0.574 | -0.0589 | 1.15 | 0.0785 | 0.688 |
| ACTATTAGTTGACTTAGCGCAACCGATACGACGC | -0.246 | -0.156 | 0.033 | -0.0894 | 0.667 | -0.285 | 0.811 | 0.137 | 0.148 | 0.0233 | 0.0649 | 0.107 | 1.97 | 1.39 | -0.0684 | -0.103 | 0.0644 | -0.262 | 0.57 | 0.104 |
| CAAACTAGGTCAAAGGTCGAAGTCGAGCCAACCA | 7.06 | 5.62 | 1.41 | 4.93 | 0.909 | 7.28 | 13.9 | 11.2 | 14.3 | 13.6 | 8.87 | 9.27 | 5.32 | 3.95 | 3.95 | 5.77 | 0.27 | 8.46 | 0.524 | 4.71 |
| GATACAGGGTCAAGGCCAGATTACGCGTATTGAT | 7.02 | 4.53 | 0.129 | 4.07 | 0.268 | 5.77 | 5.99 | 5.29 | 2.36 | 4.09 | 2.74 | 4.03 | 2.24 | 1.3 | 3.72 | 4.43 | 0.645 | 5.48 | 1.59 | 4.65 |
| CCTATTAGTTGACCATAAGGGCACCCGAAGCTCG | 0.765 | 0.567 | 0.422 | 0.491 | 0.755 | 0.457 | 0.534 | 0.375 | 0.138 | 0.172 | -0.198 | 0.504 | 0.132 | 0.825 | 1.88 | 0.521 | 0.781 | 0.981 | 1.56 | 1.2 |
| AGTCAAACTTCATCTAGGTAACGTAAGATATGCT | -0.0376 | -0.223 | -0.295 | 0.127 | 0.1 | -0.0609 | 0.882 | 0.333 | 0.414 | 0.33 | 0.952 | 1.7 | 1.48 | 0.721 | -0.505 | -0.365 | 0.02 | -0.125 | 0.222 | 0.212 |
| CGACCTAGGTCATCCAGGACAGTGAATACATTGA | 5.2 | 3.44 | 0.586 | 2.78 | 0.0681 | 4.33 | 3.93 | 3.43 | 1.07 | 2.59 | 3.28 | 3.89 | -0.0715 | 0.195 | 2.02 | 2.45 | 0.923 | 3.21 | 0.643 | 4 |
| TCGAGTAGGTTAGACGGGGCATTCAGCCAACATA | 0.121 | 0.00602 | -0.343 | 0.522 | -0.523 | 0.783 | 0.118 | 0.993 | 1.05 | 1.04 | 2.22 | 0.996 | -0.111 | 0.319 | -0.139 | -0.0359 | -0.369 | -0.135 | -0.49 | 0.612 |

— the supplement of paper PMC6555819
